HIV Env fusion: inhibitors of HIV Env-mediated cell fusion | HeLa-JRFL Env/CEM21 cell fusion, luciferase | inhibition, % at 12.3 µM | hit rate 1.1% among 360,000;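 active = mean replicate inhibition score of at least 50 and every replicate individually at or above 50; inconclusive = only one of the two criteria met; inactive = mean below 50 and not all replicates reaching 50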;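 also: 0% = plate neutral controls and 100% = maraviroc near 300 nM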
esBAF inh: inhibitors of esBAF chromatin remodeling in mouse ES cells; reporter increase, % at 12.5 µM; hit rate 2% among 350,000; AID 602393; Bmi1-luciferase knock-in reporter, 24 h; 100% = twice the neutral-well signal; in the data active = activation above about 40%; inconclusive = no clear call, values can overlap the other calls;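 also: 0% = median of the plate's neutral control wells and 100% = double that signal; a rise in the Bmi1 reporter signal indicates esBAF inhibition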
miR122 inh: miR-122 inhibition in Huh7 cells | AID 602342 | Huh7 miR-122 Renilla luciferase sensor, 48 h; neutral wells = 0, positive control = 100 | hit rate 0.3% among 340,000 | activation (reporter increase), % at 12.5 µM;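 active = mean replicate activation score at least 90 and every replicate individually at or above 90; inconclusive = only one of the two criteria met; inactive = neither criterion met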;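 also: higher luciferase means less miR-122 activity so hits act as miR-122 inhibitors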
MITF TRPM1 HTS: increases MITF-driven TRPM1 promoter luciferase signal; SK-MEL-5 TRPM1-promoter luciferase, 24 h; % of positive control, neutral wells = 0; activation, % at 12.5 µM; hit rate 0.75% among 300,000;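 active = mean activation of at least 80% with every replicate also reaching 80%; inconclusive = mean reaches 80% but some replicate falls short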;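 also: 0% = neutral control wells and 100% = parthenolide positive control wells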
Wnt bcat act: activates Wnt/beta-catenin signaling in a reporter cell assay | activator, plate reader | activation, % at 9.35 µM | hit rate 1.2% among 300,000 | AID 743398; in the data active = activation above about 30%, passing the limit was not always enough; inconclusive = no clear call, values can overlap the other calls;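 also: 0% = neutral control wells and 100% = positive control wells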
* hit, by the source's call; ? = inconclusive; . = no result shown; ! = a repeat was not active; [ ] = remark or other dose. An excerpt weighted towards active compounds, which were near 3.4% of everything screened.

SMILES	HIV Env fusion	esBAF inh	miR122 inh	MITF TRPM1 HTS	Wnt bcat act
Cc1ccc(C)c(S(=O)(=O)Nc2ccc(O)cc2)c1	-43	-8	46	.	.
CCN(CC)S(=O)(=O)c1cccc(C(=O)Nc2nc3cc4c(cc3s2)OCCO4)c1	62*	20	-2	-15	.
COc1nc(C)ccc1-c1noc(-c2ccncc2)n1	-152	20	-2	97*	0
CC1(C(=O)NS(=O)(=O)c2ccccc2Cl)CCN1C(=O)CCc1ccc(Cl)cc1Cl (configuration not stated)	4	-3	1	.	-6
COc1ccc(CN(C)C[C@@H]2OCCCC[C@H](C)Oc3ccc(NC(=O)NC4CCCCC4)cc3C(=O)N([C@H](C)CO)C[C@@H]2C)cc1	-26[16.7 µM]	2	9[16.7 µM]	.	.
COC(=O)C1=C(C)NC2=C(C(=O)CCC2)C1c1cn(Cc2ccc(Cl)cc2Cl)nc1-c1ccccc1 (configuration not stated)	110*	11	5	-4	.
C=CCC[C@H](Cc1ccc(F)cc1)C(=O)OC[C@@H](NC(=O)[C@@H](CC=C)CC(=O)N(CCO)Cc1ccccc1)C(C)(C)C	72*	-2	-7	-12	-11
C/C=C/c1ccc2c(c1)O[C@@H](CN(C)C(=O)C1CCCCC1)[C@@H](C)CN([C@@H](C)CO)S2(=O)=O	-4[16.7 µM]	-13	.	.	.
C[C@@H]1CN([C@H](C)CO)S(=O)(=O)c2ccc(-c3ccccc3F)cc2O[C@H]1CN(C)C(=O)C1CC1	19[16.7 µM]	4	8[16.7 µM]	.	.
CCCNC(=O)Nc1ccc2c(c1)C(=O)N(C)[C@@H]1CC[C@H](CC(=O)NCCCN(C)C)O[C@@H]1CO2	.	7	48[16.7 µM]	.	.
Nc1ccc(C(=O)OCc2nc3c(ccc4ccccc43)[nH]2)cc1	.	79*	-6	45	13
NNC(=O)c1ccc2nc(-c3ccc(Br)cc3)cn2c1	-44	.	2	93*	16
O=C(NCc1ccco1)c1sc2ccccc2c1Cl	.	49*	-1	48	.
COc1ccc(C2CC(c3ccc(Cl)cc3)=NN2C(C)=O)cc1 (configuration not stated)	-16	52*	5	41	13
O=c1oc2ccccc2c2c1ncn2CCN1CCOCC1	7	3	4	.	44*
O=C(NCc1ccccn1)Nc1ccc(Cl)cc1Cl	3	.	.	53	14
COc1ccc(C(=O)Nc2cccc(NC(C)=O)c2)cc1	-5	25	0	.	-1
CCN1CCN(c2ccc(NC(=O)c3ccco3)cc2)CC1	2	.	-8	86*	16
CCn1cc(Br)c(C(=O)Nc2ccc(Cl)c(Cl)c2)n1	-105	65*	7	58	.
c1cc2cc(-c3c(-c4ccc5c(c4)OCO5)noc3-c3ccsc3)ccc2[nH]1	-30	55*	-2	42	33*
CO[C@@H]1CN(C)C(=O)c2cc(NC(=O)Nc3ccc(C(F)(F)F)cc3)ccc2OC[C@@H](C)NC[C@@H]1C	2[16.7 µM]	0	.	.	.
CCC(=O)N1CC[C@H]2[C@@H]1c1cc(-c3ccc(F)cc3)ccc1N(C)[C@H]2CO	.	7	2[16.7 µM]	.	.
C[C@H](CO)N1C[C@H](C)[C@@H](CN(C)S(=O)(=O)c2ccc(F)cc2)OCCCC[C@H](C)Oc2ccc(NS(=O)(=O)c3cccs3)cc2C1=O	0[16.7 µM]	8	1[16.7 µM]	.	.
C[C@H](CO)N1C[C@H](C)[C@@H](CN(C)S(C)(=O)=O)Oc2c(NC(=O)C3CCCCC3)cccc2C1=O	21[16.7 µM]	2	6[16.7 µM]	3	2
CC(=O)c1ccc(OC2(C)CCN(Cc3cccn3-c3nccs3)C2)cc1 (configuration not stated)	-19	2	.	.	-1
SMILES	HIV Env fusion	esBAF inh	miR122 inh	MITF TRPM1 HTS	Wnt bcat act
COCCNC(=O)C[C@H]1C[C@H]2c3cc(NS(=O)(=O)c4ccc(F)cc4)ccc3O[C@H]2[C@@H](CO)O1	-12[16.7 µM]	-2	1[16.7 µM]	.	.
O=C1/C(=C/c2cccs2)Cc2ccccc21	-9	17	-8	18	?
COc1cc(O)c(C(=O)/C=C/c2ccccc2)c(OC)c1	.	53*	-1	.	-2
C[C@@H]1CCCCO[C@@H](CN(C)Cc2ccc(Cl)c(Cl)c2)[C@@H](C)CN([C@H](C)CO)C(=O)c2cc(NC(=O)NC3CCCCC3)ccc2O1	6[16.7 µM]	-8	5[16.7 µM]	.	.
CC(=O)N(C)c1ccc(N=NC2C(=O)N(C(N)=S)N=C2C)cc1 (configuration not stated)	-23	2	-3	29	52*
O=C(Nc1ccc2nc(C3CC3)n(Cc3ccccc3)c(=O)c2c1)C1CC1	-70	67*	5	115*	24
O=C(CSc1nc2ccccc2s1)c1ccc(O)cc1O	-1	51*	.	41	0
CC1CCCN(C(=O)COC(=O)Cc2c(F)cccc2Cl)C1 (configuration not stated)	-14	45*	.	60	14
CCOC(=O)c1cc(S(=O)(=O)Nc2cccc(OC)c2)cn1C	-10	8	132*	-11	-5
CC(=O)c1cnc2cc(-c3cccc(Br)c3)nn2c1C	-59	50*	3	56	14
Cc1cccc(/C(N)=N/OC(=O)Cc2cccs2)c1	-181	48*	2	95*	.
O=C(c1cnccn1)N1CC[C@H]2[C@H](CO)Nc3ccc(C#Cc4cccnc4)cc3[C@H]21	.	-3	0[16.7 µM]	.	.
Cn1c(N)c(C(=O)COC(=O)Cc2c(F)cccc2Cl)c(=O)n(C)c1=O	.	-4	30	-6	-2
CO[C@H](CN(C)C(=O)c1cnccn1)[C@@H](C)CN([C@H](C)CO)S(=O)(=O)c1ccc(Cl)cc1	.	-1	.	.	.
O=C(NC[C@H]1N[C@H](CO)[C@@H]1c1ccccc1)C1CCCC1	.	-7	125*[16.7 µM]	.	.
COc1ccc(OCc2cc(C(=O)N3CCN(CC4CC4)CC3)no2)c(Cl)c1	-32	39	-1	47	17
O=C(C[C@H]1CC[C@H]2[C@@H](COC[C@@H](O)CN2C(=O)c2ccccc2F)O1)NCc1ccc(Cl)c(Cl)c1	13[16.7 µM]	0	-1[16.7 µM]	.	.
COc1cccc(C(=O)N2C[C@@H]3[C@H](c4ccccc42)[C@@H](CO)N3C(=O)c2ccccc2)c1	.	-6	30[16.7 µM]	.	.
CCCNC(=O)C[C@H]1CC[C@H]2[C@H](COc3ccc(NC(=O)Cc4cccs4)cc3C(=O)N2C)O1	-7[16.7 µM]	1	167*[16.7 µM]	.	.
CC(C)c1ccc(Nc2nnc(SCC(=O)NCC3CCCO3)s2)cc1 (configuration not stated)	-31	8	-1	37	47*
CCN(Cc1ccccc1)C(c1cccs1)c1nnnn1C1CCCCC1 (configuration not stated)	96*	.	.	-3	-6
Clc1ccccc1OCCn1cnc2ccccc21	-86	51*	-6	60	.
CN(C)c1ccnc(Oc2ccc(Cl)cc2)c1C#N	.	28	-5	49	14
O=C(Nc1ccc(Cl)c(Cl)c1)N[C@H]1CC[C@H](CCn2cc(C3CCCCC3)nn2)O[C@@H]1CO	63*[16.7 µM]	11	.	.	.
O=c1cc(-c2ccc(O)cc2)oc2cc(O)cc(O)c12	14	?	4	94*	46*
COc1ccc(NS(=O)(=O)c2ccc(N3CCOCC3)c(NC(=O)c3ccc(F)cc3)c2)cc1	-6	14	179*	9	-2
COc1ccc2c3c([nH]c2c1)[C@@H](CO)N(C(=O)Nc1ccc(F)cc1)CC31CN(S(=O)(=O)c2cccc(C)c2)C1	15[16.7 µM]	.	.	.	.
COc1ccc(NC(=O)Nc2ccc(OC)cc2)cc1	.	60*	3	62	.
